From the supplement of paper PMC3545927
The other results are listed elsewhere or left out. No count for the full screen is at hand.

B1: HC985 (peptide)
chain: CAMSADLEVVAGNASASA
B2: HC1592 (peptide)
chain: CALDCEIYGAAGNASASA
B3: HC384 (peptide)
chain: CAFNSSGCPEAGNASASA
B4: HC1103 (peptide)
chain: CAAILSPGALAGNASASA
B5: HC983 (peptide)
chain: CAIMTCMSADAGNASASA
B6: HC1401 (peptide)
chain: CADSHYQDVLAGNASASA
B7: HC2299 (peptide)
chain: CADPEVVTSTAGNASASA
B8: HC2219 (peptide)
chain: CAEVVTSPWVAGNASASA
B9: HC2354 (peptide)
chain: CAEVKCHRPSAGNASASA
B10: FS-2480 (peptide)
chain: CARARRHSDGAGNASASA
B11: HC1285 (peptide)
chain: CAKVVILDSFAGNASASA
B12: FS-1353 (peptide)
chain: CAKVLRSRRSAGNASASA
B13: FS-1614 (peptide)
chain: CASPRDARRSAGNASASA
B14: FS-979 (peptide)
chain: CAASRVSRRSAGNASASA
B15: FS-32 (peptide)
chain: CAIALRLRRSAGNASASA
B16: DV5 (peptide)
chain: CAHSRRSRRSAGNASASA
B17: FS-932 (peptide)
chain: CAHPRRSRRSAGNASASA
B18: HC1122 (peptide)
chain: CAASRGNHVSAGNASASA

Biological target: furin, P09958
Sequence (P09958 whole entry): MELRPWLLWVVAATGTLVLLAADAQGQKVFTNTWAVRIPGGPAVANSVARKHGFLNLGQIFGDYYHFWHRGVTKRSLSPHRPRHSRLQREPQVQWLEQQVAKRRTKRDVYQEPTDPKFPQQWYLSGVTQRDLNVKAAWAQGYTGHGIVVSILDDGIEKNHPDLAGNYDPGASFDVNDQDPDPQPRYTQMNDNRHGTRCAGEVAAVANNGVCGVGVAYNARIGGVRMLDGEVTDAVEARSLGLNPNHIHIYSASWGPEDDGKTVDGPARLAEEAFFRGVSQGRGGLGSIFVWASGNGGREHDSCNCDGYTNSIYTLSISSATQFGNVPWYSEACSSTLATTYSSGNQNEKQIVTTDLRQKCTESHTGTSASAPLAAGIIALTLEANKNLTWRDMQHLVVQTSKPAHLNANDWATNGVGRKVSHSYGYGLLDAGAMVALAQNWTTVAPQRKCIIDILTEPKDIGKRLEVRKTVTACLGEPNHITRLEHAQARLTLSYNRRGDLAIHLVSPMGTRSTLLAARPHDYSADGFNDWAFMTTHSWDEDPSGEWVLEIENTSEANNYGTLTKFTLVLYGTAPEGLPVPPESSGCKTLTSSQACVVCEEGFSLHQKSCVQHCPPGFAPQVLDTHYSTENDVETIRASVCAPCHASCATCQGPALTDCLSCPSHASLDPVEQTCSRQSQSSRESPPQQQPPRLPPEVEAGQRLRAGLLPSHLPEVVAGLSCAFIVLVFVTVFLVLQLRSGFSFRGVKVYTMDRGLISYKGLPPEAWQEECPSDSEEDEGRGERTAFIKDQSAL
Test: furin cleavage Z-score vs untreated control; higher = more cleavage, active = 3.5 or more, inactive = 1 or less, 8 variable residues between constant flanks
Outline: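 Peptides 8 residues long, fused to a cDNA oligonucleotide, were fixed to magnetic beads by the N-terminus and exposed to purified furin. The 0.01 ml reactions contained 50 mM HEPES pH 7.5 with CaCl2 and NaCl at 1:10 enzyme:substrate and ran 7.5, 15 or 30 min. For the cleavage Z-score, log counts of sequenced released DNA were compared with furin-free reactions, lowess-adjusted and scaled by median absolute deviation.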

Sequence	furin cleavage Z-score (7.5 min)	furin cleavage Z-score (15 min)	furin cleavage Z-score (30 min)
B1	-0.119 (inactive)	0.307 (inactive)	-0.651 (inactive)
B2	-0.215 (inactive)	-0.505 (inactive)	-1.05 (inactive)
B3	-0.864 (inactive)	-1.69 (inactive)	-0.153 (inactive)
B4	0.122 (inactive)	-1.5 (inactive)	-0.137 (inactive)
B5	-1.36 (inactive)	0.0813 (inactive)	-2.62 (inactive)
B6	-0.596 (inactive)	-0.846 (inactive)	0.188 (inactive)
B7	-0.751 (inactive)	-0.261 (inactive)	-0.557 (inactive)
B8	-0.287 (inactive)	-0.0163 (inactive)	0.0529 (inactive)
B9	0.191 (inactive)	-0.204 (inactive)	1.45
B10	6.39 (active)	6.07 (active)	5.39 (active)
B11	-0.496 (inactive)	-1.22 (inactive)	-0.351 (inactive)
B12	3.74 (active)	4.72 (active)	3.35
B13	-1.33 (inactive)	-1.24 (inactive)	-1.6 (inactive)
B14	5.49 (active)	7.22 (active)	5.62 (active)
B15	1.01	0.68 (inactive)	0.673 (inactive)
B16	12.2 (active)	12.3 (active)	9.14 (active)
B17	8.18 (active)	9.38 (active)	7.97 (active)
B18	1.32	0.577 (inactive)	1.1
